Test results as given in PubChem BioAssay (EPA / NIEHS).
Results filed as inconclusive are left out. Active and inactive are the calls of the source. How the source made its calls, unless noted: active means hit-call score of the fitted dose curve at least 0.9, where 1 is the maximum; inactive means score below 0.9.

How the values were obtained:
[1] = ACEA_ER_80hr: ACEA Biosciences xCELLigence Real-Time Cell Analysis on Estrogen Receptor Agonism for Proliferation (AID 2282667; active means hit-call score of the fitted dose curve at least 0.9, where 1 is the maximum); conditions: T47D proliferation, impedance (xCELLigence), 80 h
Summary of the method: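 Estrogen-driven proliferation is captured as electrode impedance in T47D cells 80 h after compound addition. Test articles ran at 8 concentrations, 1:4 dilutions from 100 uM final, in two replicate plates.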

[2] = ATG_CRE_CIS: Attagene CIS-FACTORIAL HepG2 Assay for human cAMP Responsive Element (CRE) binding protein 3 (AID 2282926); conditions: HepG2 CRE cis-reporter, Attagene multiplexed mRNA; actives raise or lower the signal
Summary of the method: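 Liver-derived HepG2, transfected with a CRE-containing reporter panel, exposed 24 h; transcript levels sized and quantified by capillary electrophoresis of labelled amplicons; signal changes either way referenced to vehicle.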

[3] = target: CCAAT/enhancer-binding protein beta (Homo sapiens) (UniProt P17676); experiment: ATG_C_EBP_CIS: Attagene CIS-FACTORIAL HepG2 Assay for human CCAAT/Enhancer Binding Protein (C/EBP) beta (AID 2282927); conditions: HepG2 Attagene cis-factorial transcription factor reporter; actives raise or lower the signal
Summary of the method: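 RT-PCR/capillary electrophoresis fluorescence of reporter mRNA, 24 h post-dose, in HepG2 cells carrying transfected cis-promoter reporter units. Bidirectional curve fitting against DMSO baseline captures gain or loss of signal.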

[4] = ATG_CMV_CIS: Attagene CIS-FACTORIAL HepG2 Assay for human CMV (Internal Marker) (AID 2282928); conditions: HepG2 CMV promoter reporter, transcription factor profiling; actives raise or lower the signal;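 further: endpoint acts as a background internal control marker rather than a target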
Summary of the method: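 Reporter transcripts from transfected HepG2 cells are isolated after 24 h of chemical dosing, reverse-transcribed and amplified. Fragments labeled with 6-FAM are cut with HpaI and quantified by capillary electrophoresis; DMSO defines baseline.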

[5] = ATG_DR4_LXR_CIS: Attagene CIS-FACTORIAL HepG2 Assay for human Liver X Receptor (LXR), DR4 submotif (AID 2282929); conditions: HepG2 Attagene DR4 cis-reporter, mRNA transcription; actives raise or lower the signal
Summary of the method: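 Fluorescence intensity of labelled reporter cDNA fragments, separated by capillary electrophoresis, gives the signal. HepG2 cells bearing cis-regulated reporter constructs were treated 24 h; activity fitted bidirectionally relative to DMSO negative control.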

[6] = target: Aryl hydrocarbon receptor (Homo sapiens) (UniProt P35869); experiment: ATG_Ahr_CIS: Attagene CIS-FACTORIAL HepG2 Assay for human Aryl Hydrocarbon Receptor (Ahr) (AID 2282930); conditions: HepG2 AhR cis-factorial reporter transcription; actives raise or lower the signal
Summary of the method: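 HepG2 cells transiently transfected with cis-element-driven multiplexed reporter transcription units; endogenous transcription factor activity measured as reporter mRNA 24 h after dosing. RT-PCR, 6-FAM labelling, HpaI digestion, capillary electrophoresis; bidirectional fitting versus DMSO baseline.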

[7] = ATG_AP_2_CIS: Attagene CIS-FACTORIAL HepG2 Assay for human Activator Protein 2 (AP-2) (AID 2282932); conditions: HepG2 AP-2 cis-reporter, Attagene transcription factor profiling; actives raise or lower the signal
Summary of the method: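 Assay in transfected HepG2 with promoter-regulated reporters, 24 h incubation after dosing. Signal is reporter mRNA fluorescence (RT-PCR, capillary electrophoresis), analysed for both increases and decreases relative to DMSO controls.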

[8] = target: Retinoic acid receptor alpha (Homo sapiens) (UniProt P10276); experiment: ATG_DR5_RAR_CIS: Attagene CIS-FACTORIAL HepG2 Assay for human Retinoic Acid Receptor Alpha (RARE), DR5 submotif (AID 2282934); conditions: HepG2 Attagene cis-factorial RARE DR5 reporter, mRNA; actives raise or lower the signal
Summary of the method: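 HepG2 cells transiently transfected with multiplexed reporter units under cis (DR5 RARE) promoters, so endogenous transcription factor activity is measured. After 24 h compound exposure, reporter mRNA is quantified by RT-PCR with fluorescent labelling and capillary electrophoresis; bidirectional fitting versus DMSO.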

[9] = target: Transcription factor E2F1 (Homo sapiens) (UniProt Q01094); experiment: ATG_E2F_CIS: Attagene CIS-FACTORIAL HepG2 Assay for human E2F Transcription Factor 1 (AID 2282935); conditions: HepG2 Attagene cis-reporter, E2F reporter RNA transcripts; actives raise or lower the signal
Summary of the method: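 In this cis-factorial format, endogenous factor activity drives transfected reporters in HepG2; transcripts collected at 24 h are quantified by fluorescence after RT-PCR and capillary separation.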

[10] = ATG_E_Box_CIS: Attagene CIS-FACTORIAL HepG2 Assay for human Enhancer Box (E-box) (AID 2282936); conditions: HepG2 E-box cis-reporter transcription, actives raise or lower the signal
Summary of the method: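 Measured 24 h post-dosing in HepG2 cells transfected with multiple cis-regulated reporter units, signal being reporter mRNA induction detected by fluorescent RT-PCR with capillary electrophoresis; gain or loss fitted against DMSO.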

[11] = ATG_EGR_CIS: Attagene CIS-FACTORIAL HepG2 Assay for human Early Growth Response 1 (EGR1) (AID 2282938); conditions: HepG2 Attagene CIS-FACTORIAL EGR reporter mRNA; actives raise or lower the signal
Summary of the method: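 Activity is taken as induction or loss of reporter mRNA versus DMSO, fitted bidirectionally. Transcripts from cis-regulated reporter units in transiently transfected HepG2 were measured after 24 h by RT-PCR with capillary electrophoresis.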

[12] = ATG_M_19_CIS: Attagene CIS-FACTORIAL HepG2 Assay for M19 Transcription Factor (Internal Marker) (AID 2282939); conditions: HepG2 Attagene CIS-FACTORIAL M19 internal marker reporter; actives raise or lower the signal
Summary of the method: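 Transfect HepG2 with MRTU reporter library → dose chemical, 24 h → isolate total RNA, reverse-transcribe with oligo(dT) → PCR, 6-FAM label, HpaI cut (2 h, 37 C) → capillary electrophoresis. Bidirectional fit vs DMSO.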

[13] = ATG_ERE_CIS: Attagene CIS-FACTORIAL HepG2 Assay for Estrogen Response Element (ERE) (AID 2282940); conditions: HepG2 ERE cis-reporter, Attagene RNA transcript; actives raise or lower the signal
Summary of the method: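 Transient MRTU transfection of human HepG2; cis-element promoters; 24 h dosing; total RNA → RT (oligo dT) → PCR → 6-FAM primer extension → HpaI digest → CE fluorescence. Bidirectional fit, DMSO baseline.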

[14] = ATG_Ets_CIS: Attagene CIS-FACTORIAL HepG2 Assay for human Erythroblast Transformation Specific (ETS) (AID 2282941); conditions: HepG2 ETS cis-reporter transcription, actives raise or lower the signal
Summary of the method: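 Bidirectional fit versus DMSO of reporter mRNA signal, detected by RT-PCR and capillary electrophoresis in HepG2 cells transiently transfected with cis-element reporters and dosed 24 h.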

[15] = target: Hepatocyte nuclear factor 3-beta (Homo sapiens) (UniProt Q9Y261); experiment: ATG_FoxA2_CIS: Attagene CIS-FACTORIAL HepG2 Assay for human Forkhead box A2 (FOXA2) (AID 2282942); conditions: HepG2 cis-reporter transcription factor activity, 24 h; actives raise or lower the signal
Summary of the method: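 Reporter transcript induction is measured by fluorescence after capillary electrophoresis of RT-PCR products from HepG2 cells exposed 24 h. Cis-regulated reporter units report endogenous factor activity; curves fitted both directions against DMSO.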

[16] = ATG_FoxO_CIS: Attagene CIS-FACTORIAL HepG2 Assay for human Forkhead box O (FoxO) (AID 2282943); conditions: HepG2 Attagene cis-reporter, FoxO element, mRNA; actives raise or lower the signal
Summary of the method: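 HepG2 cells transiently transfected with cis-promoter-driven multiple reporter transcription units; 24 h after chemical dosing, reporter mRNA quantified by RT-PCR, fluorescent primer extension, HpaI digestion and capillary electrophoresis. Bidirectional fitting versus DMSO baseline.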

[17] = ATG_GATA_CIS: Attagene CIS-FACTORIAL HepG2 Assay for human GATA Binding Protein (AID 2282944); conditions: HepG2 GATA cis-element reporter, Attagene multiplex mRNA; actives raise or lower the signal
Summary of the method: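 Transient MRTU transfection, HepG2, 24 h compound exposure. Total RNA → oligo(dT) RT → PCR → 6-FAM primer extension → HpaI cut → CE. Bidirectional fit vs DMSO.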

[18] = ATG_BRE_CIS: Attagene CIS-FACTORIAL HepG2 Assay for human Bone Morphogenetic Protein (BMP) Response Element (BRE) (AID 2282933); conditions: HepG2 BMP response element reporter, Attagene transcription factor profiling; actives raise or lower the signal
Summary of the method: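 Transient MRTU transfection of human HepG2 liver cells; 24 h compound treatment; total RNA isolated, reverse-transcribed, PCR-amplified, 6-FAM labelled, HpaI-cut, capillary electrophoresis. DMSO = negative control/baseline, bidirectional fit.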

[19] = ATG_M_61_CIS: Attagene CIS-FACTORIAL HepG2 Assay for M61 Transcription Factor (Internal Marker) (AID 2282937); conditions: HepG2 Attagene CIS-FACTORIAL M61 internal marker reporter; actives raise or lower the signal
Summary of the method: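 Endogenous transcription factor activity in HepG2 is read through transiently transfected cis-element reporter units. After 24 h dosing, RNA undergoes reverse transcription, PCR and primer extension with 6-FAM before capillary electrophoresis; DMSO-referenced bidirectional fit.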

[20] = ATG_AP_1_CIS: Attagene CIS-FACTORIAL HepG2 Assay for human Activator Protein 1 (AP-1) (AID 2282931); conditions: HepG2 Attagene cis-factorial AP-1 reporter mRNA; actives raise or lower the signal
Summary of the method: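 Multiplexed HepG2 reporter assay, 24 h dosing. mRNA induction detected by RT-PCR plus capillary electrophoresis. Activity fitted in both directions against DMSO.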

Measured: AC50

Chain of Transcription factor E2F1 (Homo sapiens) (Q01094 whole entry, looked up): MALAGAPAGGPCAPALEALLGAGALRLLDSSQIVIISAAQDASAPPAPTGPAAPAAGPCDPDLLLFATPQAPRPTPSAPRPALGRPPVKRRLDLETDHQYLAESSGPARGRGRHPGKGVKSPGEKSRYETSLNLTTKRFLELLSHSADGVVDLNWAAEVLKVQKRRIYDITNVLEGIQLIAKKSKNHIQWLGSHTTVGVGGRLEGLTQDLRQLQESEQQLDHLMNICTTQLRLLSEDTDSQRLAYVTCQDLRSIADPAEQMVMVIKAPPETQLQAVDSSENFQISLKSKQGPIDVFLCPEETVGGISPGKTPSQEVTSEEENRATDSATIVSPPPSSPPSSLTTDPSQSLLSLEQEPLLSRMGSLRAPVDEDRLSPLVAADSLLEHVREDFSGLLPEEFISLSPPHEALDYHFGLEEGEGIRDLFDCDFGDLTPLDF
Chain of Retinoic acid receptor alpha (Homo sapiens) (P10276 whole entry, looked up): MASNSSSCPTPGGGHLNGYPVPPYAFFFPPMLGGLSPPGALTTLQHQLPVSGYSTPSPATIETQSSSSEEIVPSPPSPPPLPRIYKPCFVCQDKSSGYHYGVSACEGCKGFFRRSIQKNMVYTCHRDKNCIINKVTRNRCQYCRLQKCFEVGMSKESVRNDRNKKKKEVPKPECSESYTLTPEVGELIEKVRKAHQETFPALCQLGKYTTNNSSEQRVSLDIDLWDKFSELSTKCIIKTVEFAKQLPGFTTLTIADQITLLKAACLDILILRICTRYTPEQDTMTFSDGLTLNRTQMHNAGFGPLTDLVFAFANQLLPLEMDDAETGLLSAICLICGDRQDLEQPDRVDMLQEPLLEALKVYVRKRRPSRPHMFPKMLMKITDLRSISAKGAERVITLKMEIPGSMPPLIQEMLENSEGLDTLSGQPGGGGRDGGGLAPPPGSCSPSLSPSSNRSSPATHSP
Chain of Aryl hydrocarbon receptor (Homo sapiens) (P35869 whole entry, looked up): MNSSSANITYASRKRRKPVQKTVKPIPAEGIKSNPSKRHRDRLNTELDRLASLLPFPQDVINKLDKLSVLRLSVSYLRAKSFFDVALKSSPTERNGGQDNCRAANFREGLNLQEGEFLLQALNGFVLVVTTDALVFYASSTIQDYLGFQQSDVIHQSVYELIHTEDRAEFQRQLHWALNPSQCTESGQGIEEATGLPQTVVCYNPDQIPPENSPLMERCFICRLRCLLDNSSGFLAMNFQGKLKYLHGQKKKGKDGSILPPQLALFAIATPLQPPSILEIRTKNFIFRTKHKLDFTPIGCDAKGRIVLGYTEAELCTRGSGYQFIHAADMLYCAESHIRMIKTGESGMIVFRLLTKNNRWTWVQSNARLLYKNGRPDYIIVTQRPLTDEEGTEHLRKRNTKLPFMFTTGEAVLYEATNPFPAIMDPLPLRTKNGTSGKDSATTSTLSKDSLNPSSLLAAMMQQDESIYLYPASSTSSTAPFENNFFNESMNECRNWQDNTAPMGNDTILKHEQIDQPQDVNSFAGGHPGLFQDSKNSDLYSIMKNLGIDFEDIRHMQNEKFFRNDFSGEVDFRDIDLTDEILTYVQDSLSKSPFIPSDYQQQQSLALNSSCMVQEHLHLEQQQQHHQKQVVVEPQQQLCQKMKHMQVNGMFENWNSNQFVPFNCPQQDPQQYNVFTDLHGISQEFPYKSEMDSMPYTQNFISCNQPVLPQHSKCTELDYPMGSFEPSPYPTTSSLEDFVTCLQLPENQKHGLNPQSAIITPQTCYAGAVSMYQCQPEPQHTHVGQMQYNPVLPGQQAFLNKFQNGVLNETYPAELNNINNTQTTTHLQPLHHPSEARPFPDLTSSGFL
Chain of CCAAT/enhancer-binding protein beta (Homo sapiens) (P17676 whole entry, looked up): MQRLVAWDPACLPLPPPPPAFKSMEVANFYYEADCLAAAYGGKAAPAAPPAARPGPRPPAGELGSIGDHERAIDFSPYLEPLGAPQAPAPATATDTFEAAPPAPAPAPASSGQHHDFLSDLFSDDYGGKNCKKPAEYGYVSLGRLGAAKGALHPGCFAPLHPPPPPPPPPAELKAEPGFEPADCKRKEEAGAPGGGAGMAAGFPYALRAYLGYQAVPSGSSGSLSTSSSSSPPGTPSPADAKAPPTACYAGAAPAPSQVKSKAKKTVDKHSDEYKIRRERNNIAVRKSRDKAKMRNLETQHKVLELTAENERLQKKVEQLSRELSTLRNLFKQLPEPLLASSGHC
Chain of Hepatocyte nuclear factor 3-beta (Homo sapiens) (Q9Y261 whole entry, looked up): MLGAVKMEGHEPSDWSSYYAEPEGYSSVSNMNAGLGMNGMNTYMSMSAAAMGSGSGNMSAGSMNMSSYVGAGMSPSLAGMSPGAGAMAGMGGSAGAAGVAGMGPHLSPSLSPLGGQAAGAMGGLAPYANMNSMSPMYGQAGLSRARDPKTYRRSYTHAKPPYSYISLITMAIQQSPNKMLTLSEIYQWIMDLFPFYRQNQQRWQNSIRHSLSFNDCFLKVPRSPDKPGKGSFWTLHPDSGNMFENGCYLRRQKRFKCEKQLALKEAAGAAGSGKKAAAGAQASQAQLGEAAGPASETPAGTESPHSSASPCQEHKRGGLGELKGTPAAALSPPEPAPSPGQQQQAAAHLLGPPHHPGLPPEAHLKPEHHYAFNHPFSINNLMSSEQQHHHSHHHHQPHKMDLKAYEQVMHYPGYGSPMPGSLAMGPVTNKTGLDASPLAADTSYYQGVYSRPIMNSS

O=c1c(O)c(-c2ccc(O)cc2O)oc2cc(O)cc(O)c12
active: [1] 47.5 µM | [13] 0.65 µM
not listed: [18] | [19] | [20]
inactive: all other assays above

CCCCOC(=O)C(C)CC (stereo unspecified)
not listed: [20]
inactive: all other assays above

CC(c1cc(C(C)(C)C)cc(C(C)(C)C)c1O)c1cc(C(C)(C)C)cc(C(C)(C)C)c1O
not listed: [7] | [20]
inactive: all other assays above

CN(C)c1ccc2nc3ccc(=[N+](C)C)cc-3sc2c1
active: [4] 1.69 µM | [6] 5.2 µM | [18] 12.2 µM | [10] 16.7 µM
not listed: [20]
inactive: all other assays above

C=CCCCCCCCCOC(C)=O
not listed: [7] | [16] | [19]
inactive: all other assays above

CCCC/C=C/C=C\C=O
active: [4] 159 µM | [5] 135 µM | [20] 149 µM | [11] 100 µM
not listed: [7] | [8]
inactive: all other assays above

CC(=O)OCc1ccccc1
not listed: [7] | [16] | [19]
inactive: all other assays above

CCCCCOC(=O)CCCCC
not listed: [16] | [18] | [20]
inactive: all other assays above

CCCCC/C=C\C/C=C\CCCCCCCC(=O)O
active: [5] 76.9 µM | [6] 100 µM | [20] 153 µM | [11] 72.5 µM
not listed: [7] | [8] | [14] | [17] | [18]
inactive: all other assays above

CCCCOC(=O)CCC(C)=O
not listed: [9] | [20]
inactive: all other assays above

CCCCCC1=CCCC1=O
active: [1] 0.106 µM
not listed: [8] | [17] | [20]
inactive: all other assays above

CC1=CCC2CC1C2(C)C (stereo unspecified)
not listed: [6] | [7]
inactive: all other assays above

CCC(C)(O)CCCC(C)C (stereo unspecified)
not listed: [6] | [8] | [18]
inactive: all other assays above

C=C(C)C(=O)OCCOC(=O)C(=C)C
not listed: [6] | [8] | [10] | [17]
inactive: all other assays above

C1CCSC1
not listed: [6]
inactive: all other assays above

Oc1ccc(-c2ccccc2)c(Cl)c1
active: [1] 10.5 µM | [2] 33.4 µM | [4] 43.1 µM | [20] 60.2 µM | [18] 33.4 µM | [11] 53.9 µM | [13] 9.09 µM
not listed: [6]
inactive: all other assays above
